Source: PubChem BioAssay
rTrxR1 inhibitor: qHTS Assay for Inhibitors of Mammalian Selenoprotein Thioredoxin Reductase 1 (TrxR1): qHTS | Thioredoxin reductase 1, cytoplasmic (Rattus norvegicus), O89049 | recombinant rTrxR1, NADPH fluorescence consumption, selenite substrate | Potency, µM (highest dose often 114 µM), for inactives: top-dose activity change, negative = inhibition, most hits filed as inhibitors | 390,000 compounds, 1% hits; also: potency is read from the fitted curve at half-maximal effect; nearly all actives have a fitted effect of over 65% in size
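Rat TrxR1 (90 nM in the dispensed reagent) was pre-reduced with 400 uM NADPH for 5 min at room temperature, then incubated with compound for 15 min. After 400 uM selenite was added, NADPH fluorescence (Ex 340/Em 450 nm) was followed for 8 min.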
PI4K2A inh: qHTS for small molecular inhibitors of PI4K2A; Phosphatidylinositol 4-kinase type 2-alpha (Homo sapiens), Q9BTU6; purified PI4K2A, ADP-Glo luminescence, 1 h; stronger effect = lower value; activity change, negative = inhibition, % at 76.9 µM; 420,000 compounds, 0.13% hits; AID 1346378, 2018; in the data active = activity change below about -50%; inconclusive = mostly about -30% to -49%;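 also: -100% = wells without enzyme as full effect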
Target sequence (Q9BTU6 whole entry, looked up): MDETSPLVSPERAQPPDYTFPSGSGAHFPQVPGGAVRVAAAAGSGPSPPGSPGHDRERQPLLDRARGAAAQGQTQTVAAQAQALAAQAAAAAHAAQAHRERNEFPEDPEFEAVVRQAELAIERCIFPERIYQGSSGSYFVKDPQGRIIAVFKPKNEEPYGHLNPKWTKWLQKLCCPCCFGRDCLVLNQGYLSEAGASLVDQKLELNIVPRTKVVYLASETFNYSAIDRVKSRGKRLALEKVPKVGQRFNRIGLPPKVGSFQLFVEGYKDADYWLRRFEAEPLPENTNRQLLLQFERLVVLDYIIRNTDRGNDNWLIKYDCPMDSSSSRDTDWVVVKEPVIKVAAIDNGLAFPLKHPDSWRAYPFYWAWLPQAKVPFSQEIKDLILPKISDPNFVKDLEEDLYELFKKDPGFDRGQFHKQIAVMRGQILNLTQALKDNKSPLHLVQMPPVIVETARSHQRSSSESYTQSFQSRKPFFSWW
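PI4K2A activity was measured by ADP-Glo luminescence: enzyme (4 ug/mL stock) and phosphatidylinositol (1.2 mM stock) in Tris pH 7.5/MgCl2/EGTA/Triton X-100 buffer were reacted with ATP (300 microM stock) for one hour at ambient temperature.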
TrxR1 substrate: qHTS Assay for Substrates of Mammalian Selenoprotein Thioredoxin Reductase 1 (TrxR1): qHTS; Thioredoxin reductase 1, cytoplasmic (Rattus norvegicus), O89049; purified TrxR1 substrate turnover, NADPH consumption readout; Potency, µM (top dose mostly 114 µM), for the others: top-dose activity change, negative = substrate turnover; 390,000 compounds, 0.01% hits; also: potency is read from the fitted curve at half-maximal effect; nearly all actives have a fitted effect of over 50% in size
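Rat TrxR1, dispensed at 90 nM, was prereduced with 400 uM NADPH (final) for 5 min at ~22 deg C, then incubated with compound 15 min before 400 uM selenite. A first-read NADPH fluorescence drop versus no-compound background flagged substrates.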
a7 integrin act: qHTS for Activators of Integrin-Mediated Alleviation for Muscular Dystrophy. Potency, µM (highest dose often 38.3 µM), without a hit: top-dose activation, usual class: activators. alpha7betagal myoblasts, beta-gal FDG fluorescence, 48 h. AID 624291, 2012. 350,000 compounds, 0.064% hits;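 also: potency is read from the fitted curve at half-maximal effect; 100% = response of the positive control SU9516; nearly all actives have a fitted effect of over 60% in size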
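Alpha7betagal+/- myoblasts (passage 13) were plated 16-24 hr, then exposed to compounds (1:260 dilution of DMSO stock) for 48 hours at 37C. After MPER lysis, β-galactosidase reporter activity was read as FDG fluorescence (ex 480/em 540) after 30 minutes.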
LDHA inh: qHTS assay for inhibitors of human lactate dehydrogenase; L-lactate dehydrogenase A chain (Homo sapiens), P00338; purified LDHA, NADH/diaphorase-resazurin fluorescence; stronger effect = lower value; activity change, % (values are at about 110 or 230 µM); 480,000 compounds, 0.15% hits; AID 1347041, 2019; in the data active = activity change below about -30%; inconclusive = mostly about -25% to -30%;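 also: plate controls were DMSO wells for no effect and wells without enzyme for full effect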
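Human LDH5 at 2 nM final in Tris HCl pH 7.4 with 0.06 mM NADH and 0.2 mM pyruvate, reacted 5 minutes at room temperature. Remaining NADH coupled via diaphorase/resazurin; resorufin fluorescence read at 0 and 20 minutes, normalized to enzyme-free and DMSO wells.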
GALK inh: qHTS Assay for Inhibitors of Human Galactokinase (GALK); P51570; Purified GALK, Kinase-Glo residual ATP luminescence; Potency, µM (titrated, usually from 57.5 µM), for inactives: at the highest dose activity change, negative = inhibition, actives largely listed as inhibitors; 270,000 compounds, 0.007% hits; also: potency is read from the fitted curve at half-maximal effect
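Compounds were pin-transferred into ATP buffer (35 uM final), then GALK plus galactose (5 nM, 100 uM final) was added. After 1 h at room temperature, Kinase-Glo Plus was added and luminescence read after 10 min.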
* hit, by the source's call; i = inactive; ? = inconclusive; · = no result given; [ ] = remark or other dose. Sampled rows, rich in hits. Any-hit rate of the full collection: about 1.1%. Unless noted, calls follow the shape of the dose curve; as a rule, active = well fitted curve in the direction sought with a large enough effect; inconclusive = small, poorly fitted or top-dose-only effect, or another doubt; inactive = no such curve, though single readings can be large; an effect the other way counts as inactive or inconclusive. Unless noted, % is scaled to controls: 0 for no effect and ±100 for the full control effect.

SMILES	rTrxR1 inhibitor	PI4K2A inh	TrxR1 substrate	a7 integrin act	LDHA inh	GALK inh
CCOc1ccc(NC(=O)Cn2nnc(C(=O)NCCc3ccc(OC)c(OC)c3)c2N)cc1	4%[57.1 µM]	0	12%[57.1 µM]	-39%	1	0%
CC(C)NCc1ccc(-c2ccc(C(C)O)cc2)o1 (stereo unspecified)	·	·	·	·	-2	·
O=S(=O)(Nc1nc2ccccc2nc1Nc1ccccc1)c1cccc2nsnc12	·	·	·	·	0	·
CCOC(=O)c1sc2nccc(OC)c2c1N=CNOC	7%[57.1 µM]	-59*	6%[57.1 µM]	-6%	-7	-1%
CCOC(=O)/C(=C\c1ccc([N+](=O)[O-])o1)NC(=O)c1ccccc1	7.9µM*	0	-1%	-45%	-1	-1%
Cc1snnc1C(=O)NC(=S)Nc1ccccc1	16µM*	-4	-1%	?	-17	10%
COc1ccc2[nH]cc(CC(=O)O)c2c1	4%	-3	-1%	-4%	3	·
CCOc1ccc(S(=O)(=O)[C@H]2CS(=O)(=O)C[C@@H]2NCc2ccco2)cc1	·	·	·	·	5	·
O=C1C(O)=C(O)C(=O)c2ccccc21	?	-50*	106%	0%	13	·
CCN(CCCNC(=O)c1cc2cc3ccc(OC)cc3nc2s1)c1ccccc1	13%	-8	5%	·	-3	·
O=C(CCS(=O)(=O)c1nc(-c2cccs2)cc(C(F)(F)F)n1)Nc1cccc(O)c1	18µM*	4	9%[2.29 µM]	·	-2	·
Cc1cc(/C=C2\SC(=S)NC2=O)c(C)n1C	25µM*	-18	-18%	-23%	-11	-4%
O=C(COc1ccc(OCc2ccccc2)cc1)OCC(=O)c1cc2ccccc2o1	·	·	·	·	4	·
COc1cc(C(=O)O/N=C2\C=CC(=O)C(C)=C2)cc(OC)c1OC	2.8µM*	33	-3%	-67%	70	-2%
CCc1c(C)c2ccc(O)c(CN3CCCC3)c2oc1=O	22µM*	-1	i	22%	-1	2%
Cc1c(S(=O)(=O)c2ccccn2)c(N)n(Cc2cccc(Cl)c2)c1C	20µM*	-4	3%	-27%	-1	0%
COc1ccc(/C(C)=C(\C#N)c2nc3ccccc3[nH]2)cc1	·	·	·	·	13	·
CCNc1ccccc1CP(=O)(c1ccccc1)c1ccccc1O (stereo unspecified)	50µM*	-14	-11%	-49%	38	2%
O=c1cc(CSc2nnnn2-c2ccccc2)[nH]n1-c1ccc(Cl)cc1	·	·	·	·	0	·
COC(=O)C1=C(C)NC(=O)/C1=C\c1cccs1	-38%	1	6%[57.1 µM]	-6%	-7	5%
O=C1C(Cl)=C(Nc2ccc(O)cc2)C(=O)c2ccccc21	?	-7	0%	-72%	23	1%
C=CC1=CCN(S(=O)C(C)(C)C)[C@@H]1CCO (stereo partly specified)	50µM*	-5	10%	23%	7	·
CC(C)Oc1ccc(-c2nc(-c3cccnc3)no2)cc1	13%	·	10%[0.0914 µM]	·	0	·
COc1cc(/C=C2\C(=O)N(c3ccc(S(N)(=O)=O)cc3)N=C2C)ccc1OC(=O)c1ccco1	-33%	-52*	-1%	?	-1	-6%
O=C(NC(=S)Nc1cccnc1)c1cccc(Br)c1	56µM*	1	-10%	-17%	-4	-1%
SMILES	rTrxR1 inhibitor	PI4K2A inh	TrxR1 substrate	a7 integrin act	LDHA inh	GALK inh
CN1C(=O)/C(=N\OC(=O)c2ccccc2Cl)c2ccccc21	10µM*	7	5%	13%	-5	-1%
CN(C)c1ccc(NC(=O)c2cccc(S(=O)(=O)NCc3cccs3)c2)cc1	·	·	·	·	-12	·
CC(C)(C)NC(=O)CNc1nc(-c2ccncc2)nc2ccccc12	·	·	·	·	-7	·
CS(=O)(=O)c1cc([N+](=O)[O-])c(Sc2nc3ccccc3[nH]2)c([N+](=O)[O-])c1	1.3µM*	7	-7%	15%[7.66 µM]	23	-1%
O=C(O)CCOc1ccc(Cl)cc1	·	·	·	·	0	·
O=C(Nc1cccc(O)c1)C(=O)Nc1ccccn1	19%	-64*	12%	24%	2	8%
Cc1ccc(-c2cc(C(=O)Nc3c(C)n(C)n(-c4ccccc4)c3=O)no2)cc1C	·	·	·	·	12	·
Cc1ccc(CNC(=O)c2cn(C3CCCC3)c(=O)c3c2c2ccccc2n3C)o1	·	·	·	·	·	-8%
COc1ccccc1-c1coc2c(CN3CCCCC3C)c(O)ccc2c1=O (stereo unspecified)	-35%	8	227%	9%	-4	-4%
Cc1cc(CNC(=O)C2CCC(=O)N(Cc3cccc(C(F)(F)F)c3)C2)no1 (stereo unspecified)	4%	3	2%	13%	0	-3%
CC(C)Cn1c(N)c(C(=O)COC(=O)c2cc(-c3ccco3)nc3ccccc23)c(=O)n(C)c1=O	2.8µM*	-13	14%	13%	1	-1%
N#C/C(=C/c1ccc(N2CCCCCC2)o1)c1ccc(F)cc1	5µM*	6	11%[57.1 µM]	-39%	11	·
O=S1(=O)C=C(Sc2nc3cc(Cl)ccc3o2)c2ccccc21	2.8µM*	13	8%[57.1 µM]	-43%	-5	-3%
CCc1nc2ccccc2c(C(=O)OCC(=O)NC2(C#N)CCCC2)c1C	·	·	·	·	4	·
O=C(COC(=O)c1ccc([N+](=O)[O-])o1)NCc1ccc(F)cc1	?	-23	-5%	-66%	0	·
COc1ccc(CN2CCN(Cc3ccc4ccccc4c3)CC2)cc1OC	16%[57.1 µM]	4	10%[57.1 µM]	-50%	-34*	-3%
CCCCCn1c(=O)c2ccccc2n2c(CCl)nnc12	?	1	-3%[57.1 µM]	-65%	1	5%
Cc1ccc(NC(=O)c2ccc(-n3cccn3)c([N+](=O)[O-])c2)cc1	-28%	0	-4%	8%	-8	-7%
Cc1ccc(N(C(=O)CCl)C(C(=O)NC2CCCCC2)c2cccnc2)cc1C (stereo unspecified)	10µM*	17	-4%	-68%	-8	2%
Cc1ccc(-c2nn(CCC#N)cc2C=C(C#N)C#N)cc1	7.9µM*	-3	1%	1%	0	1%
Cc1cccc(C(=O)NNC(=O)c2cc3cc4ccccc4nc3s2)c1	6%[57.1 µM]	-9	5%	-5%	-7	4%
O=C1CC(Nc2ccc(N3CCOCC3)cc2)C(=O)N1c1ccccc1 (stereo unspecified)	?	-3	13%	5%	1	0%
Cn1c(=O)c2c(nc(OC/C=C/c3ccccc3)n2C)n(C)c1=O	45µM*	0	8%	-3%	-3	·
Cc1cc(=O)oc2cc(OCCCN3C(=O)c4ccccc4C3=O)ccc12	15%	-1	7%	-13%	-2	4%
